# High-throughput results: PubChem BioAssay, National Center for Advancing Translational Sciences (NCATS)
# This is a sample that favours compounds with a hit; in the whole collection about 1.9% have one here.
# TsaE inh – displaces an ADP probe from E. coli YjeE (TsaE). 71,000 tested, 0.05% active. P0AF67. purified YjeE enzyme, qHTS inhibition assay. AID 605. Potency, µM
#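 Fluorescence polarization of a BODIPY Texas Red–ADP probe (2 uM) bound to purified YjeE (10 uM) was read after 15 min room-temperature incubation with compounds. Loss of polarization marks inhibitors; ADP serves as titrated control.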
# DNA Pol III inh – blocks replication by bacterial DNA polymerase III holoenzyme. Potency, µM (series often up to 57.1 µM), inactives show at the top dose activity change, negative = inhibition. reconstituted DNA polymerase III holoenzyme replication, biochemical. AID 603. 71,000 tested, 0.25% active; note: potency is the fitted concentration of half-maximal effect; % is set by controls: 0 for no effect and ±100 for the full control effect
#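 Reconstituted *E. coli* holoenzyme (0.35 nM Pol III, 1 nM beta, 154 nM SSB, 2 nM primase) was preincubated with compound for 15 min at RT. Synthesis on 1.4 nM ssM13Gori ran 35 min, then was stopped with PicoGreen/EDTA and read as dsDNA fluorescence.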
# BRCT PPI green – blocks human BRCA1 BRCT binding to phosphopeptide, green readout; P38398; BRCA1 BRCT-phosphopeptide binding, green fluorescence polarization; 75,000 tested, 0.05% active; Potency, µM (highest dose often 76.9 µM), without a hit: at the highest dose activity change, negative = inhibition, hits mostly inhibitors; AID 875;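 note: potency is the fitted concentration of half-maximal effect; plate controls were peptide without protein for full effect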
#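 Fluorescence polarization: His-tagged BRCT (~35 kDa BRCA1 C-terminus, 250 nM) bound to 100 nM fluorescein-labeled phosphorylated 10-aa BACH1 peptide, pH 7.3 phosphate buffer with DTT and Tween 20. Compounds incubated 12 min at room temperature; inhibition read as lowered polarization.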
# Hsp90 Hop PPI – changes Hsp90-Hop TPR2A binding signal, up or down; AlphaScreen TPR2A-His6 binding biotin-Hsp90 C-terminal peptide; 71,000 tested, 0.44% active; Potency, µM (titrated, usually from 57 µM), for the others: top-dose activity change, negative = inhibition; active = well fitted curve in either direction with a large enough effect; inconclusive = small, poorly fitted or top-dose-only effect, or another doubt; note: potency is the fitted concentration of half-maximal effect; % is set by controls: 0 for no effect and ±100 for the full control effect
# ALOX15 inhib – blocks human 15-lipoxygenase activity; 74,000 tested, 1.4% active; P16050; Potency, µM (doses to about 57.1 µM), for inactives: at the top dose activity change, negative = inhibition, actives largely listed as inhibitors; AID 887; purified 15hLO-1, xylenol orange hydroperoxide absorbance; note: potency is the fitted concentration of half-maximal effect; % is set by controls: 0 for no effect and ±100 for the full control effect; nearly all actives have a fitted effect of over 55% in size
# Target sequence (P16050 whole entry, looked up): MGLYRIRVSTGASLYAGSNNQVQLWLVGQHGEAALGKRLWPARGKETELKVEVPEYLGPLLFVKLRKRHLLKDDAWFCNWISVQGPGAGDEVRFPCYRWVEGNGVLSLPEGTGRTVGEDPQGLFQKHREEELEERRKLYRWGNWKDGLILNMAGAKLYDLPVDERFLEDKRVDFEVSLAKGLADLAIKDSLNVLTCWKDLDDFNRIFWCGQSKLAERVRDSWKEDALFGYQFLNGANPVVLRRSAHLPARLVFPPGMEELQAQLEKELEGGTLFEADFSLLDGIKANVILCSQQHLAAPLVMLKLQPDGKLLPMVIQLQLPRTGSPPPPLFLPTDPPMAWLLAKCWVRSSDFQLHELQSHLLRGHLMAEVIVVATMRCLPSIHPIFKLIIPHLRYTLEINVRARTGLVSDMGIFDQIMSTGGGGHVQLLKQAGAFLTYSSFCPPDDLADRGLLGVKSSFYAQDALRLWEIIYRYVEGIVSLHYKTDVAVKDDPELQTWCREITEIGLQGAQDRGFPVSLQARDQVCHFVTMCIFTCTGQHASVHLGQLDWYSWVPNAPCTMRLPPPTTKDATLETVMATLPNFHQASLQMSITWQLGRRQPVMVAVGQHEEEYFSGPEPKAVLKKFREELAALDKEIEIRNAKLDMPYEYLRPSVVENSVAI
#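 Purified human 15hLO-1 (40 nM final) in 25 mM Hepes pH 7.5, 0.01% Triton X-100 was preincubated with compound 15 min at room temperature, then reacted 6 min with 50 uM arachidonic acid; hydroperoxide detected by Fe-XO, 573/405 nm absorbance ratio.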
# BRCT inh red – disrupts BRCA1 BRCT binding to phosphoprotein, red fluorophore readout; BRCT-phosphopeptide binding, red fluorescence polarization; Potency, µM (highest dose often 76.9 µM), for inactives: top-dose activity change, negative = inhibition, hits mostly inhibitors; 75,000 tested, 0.03% active; note: % is set by controls: 0 for no effect and ±100 for the full control effect
#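 Rhodamine-labelled pBACH1 10-mer (100 nM) bound to BRCT domain (100 nM) at pH 7.3; compounds incubated 12 min room temperature, polarization read. Free peptide defines full inhibition; unlabelled decapeptide titrated as control.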
# * marks the source's active call; other numbers are inactive results; i = inactive; ? = inconclusive; · = no result given; ! = a repeat was not active; [ ] = another dose, or the depositor's remark. Unless noted, calls come from the whole dose curve; as a rule, active = well fitted curve in the direction sought with a large enough effect; inconclusive = small, poorly fitted or top-dose-only effect, or another doubt; inactive = no such curve, though single readings can be large; an effect the other way counts as inactive or inconclusive.
SMILES,TsaE inh,DNA Pol III inh,BRCT PPI green,Hsp90 Hop PPI,ALOX15 inhib,BRCT inh red
COc1ccc(CNc2nc(-c3ccc(N(C)C)cc3)nc3ccccc23)c(OC)c1,i,-1%,3%,-22%,10µM*,-3%
Oc1c(CN2CCCCC2)cc(Br)c2cccnc12,i,-3%,-2%,3.2µM*,41%,-1%
COc1c(N2C[C@@H]3CCCN[C@H]3C2)c(F)cc2c(=O)c(C(=O)O)cn(C3CC3)c12,·,·,3%[3.08 µM],·,4%,-1%
C=CCN1CCc2c(cc(O)c(O)c2Br)[C@H](c2ccccc2)C1,i,-12%,-2%,10µM*,?,-2%
c1ccc2c(c1)[nH]c1ccccc12,i,-8%,-1%,10%,-10%,1%
CCOC(=O)c1ccc(CC(=O)c2oc3cc(O)ccc3c2C)o1,i,2%,2%,-12%,20µM*,1%
O=C(C1CCCCC1)N1CCCC(c2nc3c(nnn3Cc3ccccc3)c(=O)[nH]2)C1 (configuration not stated),i,0%,7%,1%,16µM*,-1%
COc1ccc(-n2cnnc2SCc2ncc(-c3ccccc3)o2)cc1,i,5µM*,3%,-3%,10%,-3%
Oc1c(CN2CCc3ccccc3C2)cc(Cl)c2cccnc12,i,-6%,-1%,-20%[2.3 µM],33%,0%
N[C@H](CCCC(=O)O)C(=O)O,i,6%,-2%,4%,-5%,-1%
CC(=O)N(c1ccc2oc(=O)sc2c1)S(=O)(=O)c1cccs1,i,-2%,-3%,-8%,10µM*,-1%
N#CC(c1nc2ccccc2nc1N1CCCC1)S(=O)(=O)c1cccs1 (configuration not stated),i,-18%,4%,-16%,10µM*,-1%
O=C(CSc1nnc(-c2ccccc2)o1)c1ccc2c(c1)OCCO2,i,2%,-1%,2%,4%,0%
COC(=O)CC[C@@H](C)[C@H]1CC[C@H]2[C@H]3CC[C@H]4C[C@@H]5CC[C@@]4(C)C3(O5)[C@@H](Br)[C@@H](Br)[C@@]12C,i,22%[11.4 µM],-2%[15.4 µM],4%[11 µM],9%[11.4 µM],0%[15.4 µM]
O=C(c1cc(-c2ccc(O)cc2)on1)N1CCc2ccccc2C1,i,-4%,3%,-4%,16µM*,1%
CC(=O)c1cccc(NC(=O)Nc2c(C)nn(C)c2C)c1,i,-8%,-2%,-1%,7%,2%
Nc1ncnc2c1ncn2[C@@H]1O[C@@H](C(=O)NC2CC2)[C@H](O)[C@@H]1O,i,-3%,-3%,1%,4%,-1%
O=C(c1cccc(F)c1)N1CCN(C(=O)c2cc(-c3ccc(Cl)cc3Cl)on2)CC1,i,2%,2%,?,16µM*,-1%
N#CC(c1nc2ccccc2nc1N1CCCC1)S(=O)(=O)c1ccccc1 (configuration not stated),·,·,3%,·,?,-1%
Cc1ccc(S(=O)(=O)NCc2ccccc2)cc1,i,-1%,0%,2%,-2%[25.6 µM],1%
CC1=CCc2c(cc3oc(C)cc(=O)c3c2O)OC1,·,·,-1%[3.08 µM],·,20µM*,1%
COC(=O)[C@@H]1O[C@@H](SCCN)[C@@H](O)[C@H](O)[C@H]1O,i,-10%[11.4 µM],-3%[15.4 µM],-5%[11 µM],5%[11.4 µM],-1%[15.4 µM]
COc1cc2cc3c4cc(OC)c(OC)cc4cc[n+]3c(C)c2cc1OC,i,13µM*,-1%[3.08 µM],?,10%,-1%
N#CC1=C(N)Oc2cc(O)ccc2C1c1cccs1 (configuration not stated),i,6%,5%,?,?,-2%
c1ccc([C@H](c2cccc3c2ccc2ccccc23)[C@H](c2ccccc2)c2cccc3c2ccc2ccccc23)cc1,i,1%[11.4 µM],0%[15.4 µM],-3%[11 µM],8%[11.4 µM],-1%[15.4 µM]
Cn1c(=O)c2c(nc(/C=C\c3cccc(Cl)c3)n2C)n(C)c1=O,i,-9%,-3%,-10%,-8%,-2%
Cc1ccc(-c2nnc3ccc(SC(C)C(=O)O)nn23)cc1 (configuration not stated),i,-2%,-1%,0%,10µM*,-4%
Cc1ccc2c(c1)CCCN2C(=O)Nc1ccc2c(c1)OCO2,i,3%,-4%,?,20µM*,-1%
